For 36 molecules, inhibition results are on record in ChEMBL document CHEMBL3433997, “St. Jude Leishmania screening dataset” (2016).

Structures are written as SMILES.

Holding throughout (format): functional
The target of experiment [1] is Solute carrier family 2, facilitated glucose transporter member 1 (Homo sapiens) (UniProt P11166). The experiment can be described thus: ST_JUDE_LEISH: Cytotoxicity at 2uM final concentration against transgenic Leishmania Mexicana promastigotes LmGLUT1 that are glucose transport deficient and complemented with the human glucose transporter GLUT1. Activity is measured by DNA content using SYBR green in vitro.

Experiment [2] addresses Hexose transporter 1 (Plasmodium falciparum) (UniProt O97467). Put plainly: ST_JUDE_LEISH: Cytotoxicity at 2uM final concentration against transgenic Leishmania Mexicana promastigotes LmPfHT that are glucose transport deficient and complemented with the Plasmodium falciparum hexose transporter. Activity is measured by DNA content using SYBR green in vitro.
In experiment [3] the target is Glucose transporter (Leishmania mexicana) (UniProt O61059). The experiment can be described thus: ST_JUDE_LEISH: Cytotoxicity at 2uM final concentration against transgenic Leishmania Mexicana promastigotes LmGT2 that are glucose transport deficient and complemented with the L. Mexicana glucose transporter 2. Activity is measured by DNA content using SYBR green in vitro.

Solute carrier family 2, facilitated glucose transporter member 1 (Homo sapiens), sequence (P11166 whole entry): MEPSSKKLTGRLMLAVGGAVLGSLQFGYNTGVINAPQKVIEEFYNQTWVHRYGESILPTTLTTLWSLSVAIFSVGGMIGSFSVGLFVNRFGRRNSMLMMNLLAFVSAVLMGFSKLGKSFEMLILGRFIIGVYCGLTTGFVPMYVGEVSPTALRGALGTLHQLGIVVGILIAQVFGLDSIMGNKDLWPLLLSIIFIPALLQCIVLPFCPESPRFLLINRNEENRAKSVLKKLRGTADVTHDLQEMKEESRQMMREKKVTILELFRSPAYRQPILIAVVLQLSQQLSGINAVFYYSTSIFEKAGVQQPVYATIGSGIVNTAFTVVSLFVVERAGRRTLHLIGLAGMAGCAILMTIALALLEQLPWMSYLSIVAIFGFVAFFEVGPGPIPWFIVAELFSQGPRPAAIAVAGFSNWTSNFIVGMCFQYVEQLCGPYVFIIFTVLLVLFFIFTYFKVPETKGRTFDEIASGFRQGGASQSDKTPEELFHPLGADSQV

For the molecule `Cc1cc(N(C)C)nc(Nc2ccc(NC(=O)c3ccccc3F)cc2)n1`, the values for the inhibition in experiment [1], in experiment [2] and in experiment [3] were 1.36%, 12.2% and 2.04%, respectively.

As for `CN(C)c1nc(NCc2ccccc2)nc(N/N=C/c2cc([N+](=O)[O-])ccc2O)n1`, the inhibition in experiment [1] was -1.92%; in experiment [2] it was -1.79%; in experiment [3] it was -1.5%.

Turning to `Cc1cc(N[C@@H](Cc2ccccc2)C(=O)NCCc2ccccc2)nc(NCCc2ccc(F)cc2)n1`, the inhibition in experiment [1] is -1.91%; in experiment [2] it was -1.86%; in experiment [3] it was -1.12%.

Regarding `Cc1cc(NCCc2ccccc2)nc(NC(=N)Nc2cccc(F)c2)n1`, the inhibition in experiment [1] was 2.17%; in experiment [2], 3.28%; in experiment [3] it was -0.09%.

On to `CC(C)C1c2ccc(O)cc2CC2C(=O)N(C3CCCCC3)C(=O)N21` (stereo not drawn), for which the inhibition is -1.04% in experiment [1], -1% in experiment [2] and -0.94% in experiment [3].

With `Cc1cnc(C(=O)Nc2cccc(-c3ccc(-c4nc5cc(F)ccc5[nH]4)cc3)c2)cn1`, the inhibition is 12.2% in experiment [1], 10% in experiment [2] and 8.63% in experiment [3].

For `CN1CCN(c2nsc3ccc(-c4ccc(OCCN5CCCC5)cc4)cc23)CC1`, the inhibition in experiment [1] is 13.2%; in experiment [2] it was 11.4%; in experiment [3], 9.39%.

Take `O=C(Cn1c(SCc2cccc(F)c2F)cc(=O)c2ccccc21)N(CCCn1ccnc1)Cc1ccc(-c2ccc(C(F)(F)F)cc2)cc1`: the inhibition in experiment [1] was determined as 3.11%; in experiment [2], 1.44%; in experiment [3], 2.6%.

Consider `Cc1ccc(-c2nnc(-c3ccc(C(=O)NC4CCN(Cc5ccc(C#N)cc5)CC4)cc3)o2)cc1Br`, for which the inhibition turned out to be 8.8% in experiment [1], 5.73% in experiment [2] and 4.37% in experiment [3].

For the molecule `CN1CCN(CC(=O)Nc2ccc(-c3csc(-c4nc5ccccc5[nH]4)c3)cc2)CC1`, the inhibition in experiment [1] is -0.59%; in experiment [2], 0.35%; in experiment [3], -2.28%.

Take `Cc1cc(N[C@@H](CC(C)C)C(=O)NCCCOC(C)C)nc(NCCc2ccc(F)cc2)n1`: the inhibition in experiment [1] was 2.71%; in experiment [2] it was 1.92%; in experiment [3], 0.62%.

Take `O=C(C=Cc1ccc(Cl)c(Cl)c1)NCCCCCN1CCC(CCNC(=O)c2ccc3c(c2)OCO3)CC1`: the inhibition was determined as 5.94% in experiment [1], 5.12% in experiment [2] and 5.57% in experiment [3].

`COC(=O)c1ccc2c(c1)nc(Nc1cccc(F)c1)n2CC(O)c1ccccn1` (stereo not drawn): the inhibition came out at 4.12% in experiment [1], 3.8% in experiment [2] and 2.91% in experiment [3].

With `CCCCCC(C)C(C)c1cc(O)c2c(c1)OC(C)(C)CC2c1cc[n+]([O-])cc1` (stereo not drawn), the inhibition was found to be 3.19% in experiment [1], 4.07% in experiment [2] and 4.64% in experiment [3].

Regarding `Cc1onc(-c2ccc(Cl)cc2)c1-c1ccnn1S(=O)(=O)c1ccc(Cl)cc1`, the inhibition in experiment [1] is -0.16%; in experiment [2], 4.29%; in experiment [3] it was 1.91%.

For `N=C(NCCc1c[nH]c2ccccc12)NCc1ccccc1Cl`, the inhibition in experiment [1] is -1.93%; in experiment [2], -1.07%; in experiment [3], -1.16%.

Turning to `FC(F)(F)c1ccc2nccc(NCc3ccccc3)c2c1`, the inhibition was 6.8% in experiment [1], 5.96% in experiment [2] and 1.41% in experiment [3].

On to `O=C(NCc1ccc(Cl)c(Cl)c1)c1cccc(C2CCCN(Cc3ccc4[nH]cnc4c3)C2)c1` (stereo not drawn), for which the inhibition in experiment [1] is 0.36%; in experiment [2], 2.01%; in experiment [3] it was -0.63%.

Take `COc1ccc(C2(CNCC(O)c3cccc([N+](=O)[O-])c3)CCCC2)cc1OC` (stereo not drawn): the inhibition in experiment [1] amounted to 2.7%; in experiment [2], 4.72%; in experiment [3] it was 3.66%.

For `Cc1ccccc1C1CCN(C2CCC(NC(=O)c3ccc(-c4cccs4)s3)CC2)CC1` (stereo not drawn), the inhibition in experiment [1] is 2.14%; in experiment [2] it was 1.24%; in experiment [3], 1.93%.

Consider `COc1nc2c(CCN3CC[C@@H](NCc4cc(C#N)c5c(c4)CCO5)[C@@H](O)C3)ccnc2cc1F`, for which the inhibition in experiment [1] was 7.43%; in experiment [2], 4.07%; in experiment [3] it was 0.66%.

Consider `O=C(Cc1c[nH]cn1)Nc1cccc(-c2ccc(-c3nc4cc(F)ccc4[nH]3)s2)c1`, for which the inhibition turned out to be 3.94% in experiment [1], 6.17% in experiment [2] and 0.26% in experiment [3].

With `CC(C)(C)Cn1cc(-c2ccc(C(=O)NCCc3ccc(S(C)(=O)=O)cc3)cc2)c(N)n1.CC(C)(C)Cn1ncc(-c2ccc(C(=O)NCCc3ccc(S(C)(=O)=O)cc3)cc2)c1N`, the values for the inhibition in experiment [1], in experiment [2] and in experiment [3] were 0.21%, 1.16% and 2.93%, respectively.

With `O=C1OC(c2ccccc2)(c2ccccn2)CN1C1CCN(Cc2cccn2-c2ccc(Cl)cc2)CC1` (stereo not drawn), the inhibition in experiment [1] was 2.2%; in experiment [2], 1.43%; in experiment [3], -0.08%.

Consider `COc1cc(Nc2nccc(Nc3ccc4c(C)n[nH]c4c3)n2)cc2ccccc12`, for which the inhibition in experiment [1] is 5.04%; in experiment [2], 2.79%; in experiment [3], -0.29%.

As for `O=C(Cc1ccc(-c2ccccc2)cc1)N[C@H]1CCN(Cc2ccc(OCCCN3CCCCC3)cc2)C1`, the inhibition in experiment [1] was 18.6%; in experiment [2], 17.2%; in experiment [3] it was 8.12%.

`CCCC(C(CC1CCC(C)CC1)C(=O)NC(CCCNc1ncccn1)C(=O)Nc1nccs1)N(O)C=O` (stereo not drawn): the inhibition came out at 3.88% in experiment [1], 3.89% in experiment [2] and 5.63% in experiment [3].

Take `Cc1ccc(Oc2ccc(NC(=O)CNc3ccccc3N3CCCC3=O)cc2)cc1`: the inhibition in experiment [1] came to 6%; in experiment [2] it was 6.14%; in experiment [3] it was 5.01%.

Turning to `CCCCCn1c(Sc2ccc(C#N)c([N+](=O)[O-])c2)nnc1-c1cccs1`, the inhibition was determined as 2.86% in experiment [1], 6.4% in experiment [2] and 2.32% in experiment [3].

With `O=C(/C=C/c1ccc(Cl)c(Cl)c1)NCCCCCN1CCCN(C(=S)Nc2ccc(Cl)cc2)CC1`, the results for the inhibition in experiment [1], in experiment [2] and in experiment [3] were 1.38%, 1.56% and 1.57%, respectively.

For `COc1ccc2ncc(F)c([C@H](O)CN3CCC(NCc4ccc5c(c4)NC(=O)CO5)CC3)c2c1`, the inhibition in experiment [1] is 1.17%; in experiment [2] it was 0.49%; in experiment [3], 1.56%.

For the molecule `CC(C)(CNCc1ccc(C(F)(F)F)cc1)c1nc(-c2ccc(Cl)c(O)c2)c(-c2ccncc2)[nH]1`, the inhibition in experiment [1] was 0.52%; in experiment [2], -0.09%; in experiment [3], 0.02%.

For `CN(C)Cc1cccc(-c2ccc3ccnc(N)c3c2)c1`, the inhibition was 1.78% in experiment [1], 3.34% in experiment [2] and 1.17% in experiment [3].

On to `CCOc1ccc2nc(N(CCCn3ccnc3)C(=O)C=Cc3cccs3)sc2c1`, for which the inhibition in experiment [1] is 3.54%; in experiment [2], 2.73%; in experiment [3] it was -8.76%.

Regarding `COc1cc2c(cc1OC)-c1cc(=Nc3c(C)cc(C)cc3C)n(C)c(=O)n1CC2`, the values for the inhibition in experiment [1], in experiment [2] and in experiment [3] were 0.22%, 2.72% and 0.49%, respectively.

As for `Cc1[nH]c(C)c(-c2ccc(OCCCc3ccccn3)cc2)c(=O)c1Br`, the inhibition worked out at 8.98% in experiment [1], 6.12% in experiment [2] and 8.48% in experiment [3].

One may read the inhibition as the change of the read-out against control, counted positive when it falls.
